Growth data for 17 compounds are collected here from PubChem BioAssay (NCI).

Holding throughout (experiment): NCI-60 one-dose screen, 48 h (100 = growth as untreated, 0 = no growth, -100 = all killed)
What all share (settings): 10 µM unless noted

Experiment [1] deals with HCT-15 colon.
For experiment [2], the system named is HT29 colon.
For experiment [3], the system named is SNB-75 CNS.
Experiment [4] concerns SNB-19 CNS.
Experiment [5] concerns U251 CNS.
Experiment [6] concerns PC-3 prostate.
Experiment [7] deals with SK-MEL-5 melanoma.
Experiment [8] relates to UACC-62 melanoma.
Experiment [9] deals with LOX IMVI melanoma.
Experiment [10] relates to SK-MEL-28 melanoma.

This is part of a sample that, as a whole, favours compounds with a hit. Of some 83,000 tested, about 20% had one in any assay.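 Interpretation: 100, growth as untreated; towards 0, rising growth inhibition; 0, no net growth; 0 to -100, cell death. Compounds scoring below 10 were considered active.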 A number with no mark means an inactive call. Active and inactive are the calls of the source.

For `COc1cc(C(=O)N2CCN(c3ccccc3OC)CC2)c(NC(=O)c2cnccn2)cc1OCc1ccccc1`, the growth in [1] is 81.9%; in experiment [2] it was 106%; in [3], 102%; in experiment [4], 85.9%; in experiment [5], 83.2%; in experiment [6] it was 70.9%. Further, the growth in [7] was 78.4%; in experiment [8] it was 73.3%; in experiment [9], 75.5%; in experiment [10] it was 132%.

`O=C1[C@@H](OS(=O)(=O)CC(F)(F)F)[C@H](c2ccc(F)cn2)N1c1cc2c3ccccc3ccc2c2ccccc12`: the growth is 61.9% in experiment [1]; 64.1% in experiment [2]; 83.4% in experiment [3]; 77.9% in [4]; 69.2% in experiment [5]; 62.8% in experiment [6]. For the same compound, the growth in experiment [7] is 67.2%; in experiment [8] it was 58.3%; in [9], 70.3%; in experiment [10], 79.7%.

With `CCOC(=O)/C(=C/c1c(-c2ccccc2)[nH]c2ccccc12)C(=O)c1ccc(Cl)cc1`, the growth was 21.2% in [1]; 44% in [2]; 35% in experiment [3]; 79.4% in [4]; 50.5% in [5]; 12.5% in experiment [6]. Besides, the growth in [7] was 53.4%; in [8], 43.5%; in experiment [9], 44.3%; in [10], 75.6%.

Turning to `O=C(O)c1cn(C2CC2)c2cc(N3CCN(C(=O)CSc4nnc(-c5ccc(Cl)cc5)n4-c4ccccc4)CC3)c(F)cc2c1=O`, the growth is 104% in experiment [1]; 97.2% in experiment [2]; 95.8% in experiment [3]; 91.3% in [4]; 101% in experiment [5]; 93.7% in experiment [6]. In addition, the growth in experiment [7] was 98.8%; in [8], 91.3%; in experiment [9], 72.3%; in experiment [10] it was 109%.

As for `O=C1c2ccccc2C(=O)c2c1oc1c2c(=O)[nH]c2ccccc21`, the growth in experiment [1] is 44.7%; in experiment [2], 103%; in experiment [3], 113%; in [4], 104%; in experiment [5], 79%; in experiment [6], 65.5%. Further, the growth was 79.7% in [7], 88.7% in experiment [8], 56.1% in [9] and 112% in [10].

For `CN(C)[C@@H]1C(=O)C(C(N)=O)=C(O)[C@@]2(O)C(=O)C3=C(O)c4c(O)cc(CN5CCc6ccccc6C5)c(Cl)c4C[C@H]3C[C@@H]12`, the growth is -75.1% (active) in experiment [1]; -84.6% (active) in [2]; -79.1% (active) in experiment [3]; -82.2% (active) in experiment [4]; -95.7% (active) in [5]; -85.5% (active) in experiment [6]. Also, the growth in [7] was -94.2% (active); in experiment [8], -89.5% (active); in [9] it was -87.2% (active); in [10], -86.6% (active).

Consider `O=C1C(=O)c2c(nc3ccc(Br)cn23)-c2ccccc21`, for which the growth is -75.7% (active) in [1]; -29.1% (active) in experiment [2]; -95.3% (active) in experiment [3]; -86.4% (active) in experiment [4]; -100% (active) in [5]; -63.4% (active) in experiment [6]. Besides, the growth is -97.6% (active) in [7], -87.6% (active) in experiment [8], -76.6% (active) in experiment [9] and -60% (active) in [10].

Regarding `CC1CCCN(CCCCCOc2ccc3oc4ccccc4c(=O)c3c2)C1` (stereo not given), the growth in experiment [1] was 26.4%; in experiment [2], 8.93% (active); in experiment [3], 75.8%; in experiment [4], 83.6%; in experiment [5], 62.7%; in experiment [6], 73.7%. Besides, the growth in experiment [7] was -59.2% (active); in [8], -26.5% (active); in [9], 33.2%; in [10], 45%.

With `C#C[C@@]1(O)[C@@H](CO)O[C@@H](n2ccc3c(N)ncnc32)[C@@H]1O`, the growth is 2.94% (active) in [1]; 2.83% (active) in [2]; -25.6% (active) in [3]; 7.29% (active) in experiment [4]; 3.15% (active) in experiment [5]; -21.4% (active) in [6]. Also, the growth is -52.7% (active) in [7], -16.5% (active) in experiment [8], -68.6% (active) in [9] and 63.6% in experiment [10].

For the compound `C=C1C(=O)O[C@H]2[C@H]1CC/C(COC(=O)c1cn(C)c3ccccc13)=C\CC[C@@]1(C)O[C@@H]21`, the growth was -44.9% (active) in experiment [1]; -77.2% (active) in experiment [2]; 59% in experiment [3]; 25.6% in [4]; 11.7% in experiment [5]; -55.1% (active) in experiment [6]. Moreover, the growth in [7] is 4.24% (active); in experiment [8] it was -51.1% (active); in [9] it was -86.5% (active); in experiment [10], -22% (active).

For the compound `O=C(CCc1nnco1)c1nc2ccc([N+](=O)[O-])cc2[nH]1`, the growth in [1] is 105%; in experiment [2] it was 103%; in [3] it was 104%; in experiment [4], 108%; in experiment [5] it was 107%; in experiment [6], 96.1%. In addition, the growth in experiment [7] was 109%; in experiment [8], 96.7%; in experiment [9] it was 93.2%; in [10] it was 111%.

On to `O=C(CCc1nnc2sc(OCc3ccccc3)nn12)c1nc2ccc([N+](=O)[O-])cc2[nH]1`, for which the growth in experiment [1] is 108%; in experiment [2], 107%; in [3], 103%; in experiment [4], 108%; in [5] it was 99.8%; in [6], 94.4%. Moreover, the growth is 110% in experiment [7], 96.6% in experiment [8], 91.3% in experiment [9] and 115% in [10].

Regarding `N#CC1(C#N)C2=C(CCCC2)NC(c2c(F)cccc2Cl)C1(C#N)C#N` (stereo not given), the growth is 66.9% in [1]; 17.3% in experiment [2]; 51.1% in experiment [3]; 69.2% in experiment [4]; 60.7% in experiment [5]; 72.1% in experiment [6]. Besides, the growth in experiment [7] is 63.9%; in experiment [8], 40.8%; in experiment [9] it was 53.4%; in [10], 65.8%.

As for `CC(C)NS(=O)(=O)c1cccc(-c2ccc3c4c(n(CCCN(C)C)c(=O)c3c2)-c2ccccc2C4=O)c1`, the growth in [1] was 67.9%; in [2], -16.2% (active); in experiment [3], 88.9%; in [4], 110%; in [5], 56%; in [6], 99.8%. Also, the growth was 94.1% in experiment [7], 106% in experiment [8], 100% in experiment [9] and 99.5% in experiment [10].

As to `COc1ccc2c(c1)C1(C(=O)N2)C(C#N)=C(c2ccccc2)Nc2c1c(-c1ccccc1)nn2-c1ccccc1` (stereo not given), the growth is 85% in experiment [1]; 43% in [2]; 33.8% in [3]; 59.7% in [4]; 9.08% (active) in [5]; 7.28% (active) in [6]. Moreover, the growth in experiment [7] is 58.6%; in experiment [8] it was 85.1%; in [9] it was 52.7%; in experiment [10] it was 42.9%.

For the compound `C=CCn1c(CN2CCN(c3cc4c(cc3F)c(=O)c(C(=O)O)cn4C3CC3)CC2)n[nH]c1=S`, the growth in [1] was 103%; in experiment [2], 90.5%; in experiment [3] it was 99.8%; in experiment [4] it was 107%; in experiment [5] it was 103%; in experiment [6] it was 101%. For the same compound, the growth in experiment [7] is 106%; in experiment [8], 99.9%; in experiment [9], 81.8%; in [10] it was 97.2%.

`C=C1C(=O)O[C@H]2[C@H]1CC/C(COC(=O)N1CCC[C@H]1C(=O)Nc1ccc(OC)c(C(N)=O)c1O)=C\CC[C@@]1(C)O[C@@H]21`: the growth is 59.6% in [1]; -8.09% (active) in [2]; 84% in experiment [3]; 60.5% in experiment [4]; 51.6% in experiment [5]; 74.4% in experiment [6]. For the same compound, the growth in [7] was 63.7%; in [8], 34.5%; in [9], 43.4%; in experiment [10], 49.4%.
